Measured values from PubChem BioAssay.
Several values for one entry are separate records, joined by “and”; a condition that tells them apart may be missing. Identical values can stand only once. Activity calls are given as the source filed them. Cut-off read from the data, not from the text of the source, unless noted: active = inhibition above about 80%; inactive = the rest.

What was measured:
[1] = viability loss with induced miR-34 in A549 – imaging, A549 dox-inducible miR-34, nuclei and caspase counts, primary screen (AID 1347080;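 active = compounds whose cell count with miR-34 switched on is under 0.7 times the count with it off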); conditions: A549 miR-34 inducible, Hoechst nuclei count, 48 h
[2] = MELAS cybrid and Rieske KO viability enhancers – cell-based, MELAS cybrids, Rieske KO mouse fibroblasts, CellTiter-Glo, primary screen (AID 1508586;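 active = mean z-score across replicates of 1.96 or higher in either the MELAS or the Rieske mutant cell line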;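 note: z relative to plate mean and SD of compound and empty wells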); conditions: low glucose
[3] = galactose survival enhancers in mitochondrial complex I cybrids – cell-based, galactose medium, ATP luminescence, primary screen (AID 1645843;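 active = z-score of at least 1.8 in each of two replicates, scored against plate mean and spread of sample wells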;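 note: positive z means more ATP and so rescue of galactose-driven cybrid death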); conditions: complex I mutant cybrid cells, 72 h, stronger effect = higher value
[4] = growth inhibition, single agent or in combination, cell-based, chromothripsis tumors, cisplatin or BGB combos (AID 1671449); conditions: LFS_MB_P medulloblastoma cells;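 note: cells exposed for 96 hours; 0% = vehicle DMSO and 100% = killing by high DMSO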
[5] = growth inhibition, single agent and combos, cell-based, chromothripsis tumors, cisplatin or BGB combos (AID 1671450); conditions: HDN33 neuroblastoma cells, stronger effect = higher value;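 note: cells exposed to compound for four days; 0% = vehicle DMSO and 100% = cell killing by high DMSO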
[6] = growth inhibition, single agents and combos, ICB984, cell-based, cisplatin or BGB combos, synergistic combos for chromothripsis tumors (AID 1671451; call rule not given here;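 note: cells exposed for 96 hours before readout; 0% = vehicle DMSO and 100% = killing by high DMSO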); conditions: ICB984 medulloblastoma cells, drug combinations, stronger effect = higher value
[7] = growth inhibition, single agents and combos, LFS_MB_1R, cell-based, cisplatin or BGB combos, synergistic combos for chromothripsis tumors (AID 1671452); conditions: LFS_MB_1R medulloblastoma cells, stronger effect = higher value;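 note: cells exposed for 96 hours before readout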
[8] = growth inhibition, single agents and combos, HTB85, cell-based, BGB or cisplatin IC20 combos, synergistic combos for chromothripsis tumors (AID 1671453); conditions: HTB85 osteosarcoma cells, drug combinations, stronger effect = higher value;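 note: cells exposed for 96 hours before readout; 0% = vehicle DMSO and 100% = high DMSO killing control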
[9] = growth inhibition, single agents and combos, CRL2098, cell-based, BGB or cisplatin IC20 combos, synergistic combos for chromothripsis tumors (AID 1671454); conditions: CRL2098 osteosarcoma cells, drug combinations, stronger effect = higher value;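 note: cells exposed for 96 h before readout; 0% = vehicle DMSO and 100% = killing by high DMSO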
[10] = growth inhibition, single agents and combos, HD-MB03, cell-based, BGB or cisplatin IC20 combos, synergistic combos for chromothripsis tumors (AID 1671455; in the data active = inhibition above about 83%;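 note: 0% = vehicle DMSO and 100% = high DMSO as cytotoxic control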); conditions: HD-MB03 medulloblastoma cells, stronger effect = higher value
[11] = growth inhibition, single agents and combos, UWB1.289, cell-based, BGB or cisplatin combos, synergistic combos for chromothripsis tumors (AID 1671456); conditions: UWB1.289 ovarian carcinoma cells, stronger effect = higher value;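 note: cells exposed to compound for four days; 0% = vehicle DMSO and 100% = killing by high DMSO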
[12] = growth inhibition, single agents and combos, LFS_MB_2R, cell-based, cisplatin combos, synergistic combos for chromothripsis tumors (AID 1671457); conditions: LFS_MB_2R medulloblastoma cells, stronger effect = higher value;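 note: cells exposed to compound for four days before readout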
[13] = growth inhibition, MDA-MB-436, cell-based, BGB or cisplatin combos, synergistic combos for chromothripsis tumors (AID 1671458; call rule not given here;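 note: cells exposed for 96 hours; 0% = vehicle DMSO and 100% = killing by high DMSO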); conditions: MDA-MB-436 breast carcinoma growth inhibition, drug combinations, stronger effect = higher value
[14] = UWB1.289_BRCA1 ovarian cancer growth, cell-based, BGB or cisplatin combinations (AID 1671459); conditions: UWB1.289 BRCA1 ovarian carcinoma, drug combinations, stronger effect = higher value
[15] = drug combination toxicity in non-malignant astrocytes – cell-based, BGB or cisplatin IC20 combos, cytotoxicity control for chromothriptic childhood tumor combination screen (AID 1671460); conditions: Human astrocytes, viability inhibition, drug combinations, at 0.5 µM, stronger effect = higher value;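 note: cells exposed to compounds for 96 hours before viability readout; 0% = vehicle and 100% = killing control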
[16] = BT084 cell growth, single and combined drugs, ICGC_MB145, cisplatin and BGB IC40 combos (AID 1671461); conditions: BT084 medulloblastoma cells, drug combinations, stronger effect = higher value;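 note: cells exposed to drugs for 96 hours; 0% = vehicle DMSO and 100% = high DMSO full killing control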
[17] = RCMB18 cell growth, single agent and combined, cisplatin and BGB IC40 combos (AID 1671462); conditions: RCMB18 medulloblastoma cells, stronger effect = higher value;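 note: cells exposed to compound for four days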
[18] = CRL1545 cell growth, single agent and combined, cisplatin and BGB IC20 combos (AID 1671464); conditions: CRL1545 osteosarcoma cells, stronger effect = higher value;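 note: cells exposed to compound for 96 hours before readout; 0% = vehicle DMSO and 100% = high DMSO killing control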
[19] = stronger effect = lower value, cell number ratio, induced over uninduced
[20] = measured here: relative caspase fold change +Dox/-Dox
[21] = measured here: total cells with miR-34 induction, stronger effect = lower value
[22] = measured here: total cells without miR-34 induction
[23] = MELAS cybrid survival, CellTiter-Glo 48 h, stronger effect = higher value
[24] = Rieske KO mouse fibroblast survival, CellTiter-Glo 72 h
[25] = measured here: combination with BGB IC40, at 0.05 µM
[26] = measured here: with BGB IC20 combination, at 0.5 µM
[27] = measured here: with cisplatin IC20 combination, at 0.5 µM
[28] = measured here: combination with cisplatin, at 0.5 µM
[29] = measured here: combination with cisplatin, at 5 µM

With `Cc1cn(C2C=CC(CO)O2)c(=O)[nH]c1=O` (stereo not drawn) the fold change [1, 19] was 0.962 (inactive) and 0.935 (inactive), the fold change [1, 20] was 1.05 and 0.911 and the cell count [1, 21] was 8970 and 7330. The cell count [1, 22] was 9320 and 7840, the z-score [2, 23] was -0.48 (inactive) and the z-score [2, 24] was 0.518. The z-score [3] was 0.42 (inactive), the inhibition ([4]; at 0.5 µM, stronger effect = higher value) was -20.9% (inactive) and the inhibition ([4]; measured here: combination with BGB IC20, at 0.005 µM) was -5.29%. The inhibition ([4]; measured here: combination with BGB IC40, at 0.005 µM) was -35%, the inhibition [4, 25] was -15.2% and the inhibition ([4]; measured here: combination with cisplatin, at 0.5 µM, stronger effect = higher value) was -28.2%. For the same molecule, the inhibition ([4]; measured here: combination with cisplatin, at 5 µM, stronger effect = higher value) was -24.4%, the inhibition ([5]; BGB combo, at 5 µM) was -42.2% and the inhibition ([5]; at 0.5 µM) was -34.4% (inactive). For the same molecule, the inhibition ([5]; cisplatin combo, at 5 µM) was -46.6%, the inhibition [5, 26] was -50.9% and the inhibition [5, 27] was -24.2%. For the same molecule, the inhibition ([5]; single agent, at 5 µM) was -41%, the inhibition ([6]; BGB IC20 combo, at 0.005 µM) was -4.4% and the inhibition ([6]; BGB IC40 combo, at 0.005 µM) was -46.7%. The inhibition ([6]; BGB IC40 combo, at 0.05 µM) was -3.74%, the inhibition ([6]; at 0.5 µM) was -26.7% (inactive) and the inhibition ([6]; cisplatin combo, at 0.05 µM) was -6.64%. It also gave an inhibition ([6]; cisplatin combo, at 0.5 µM) of -35.4%, an inhibition ([6]; cisplatin combo, at 5 µM) of -36.2% and an inhibition ([6]; measured here: 5 uM single agent, at 5 µM) of -29.8%. For the same molecule, the inhibition ([7]; at 0.5 µM) was -29.1% (inactive), the inhibition [7, 25] was -18.5% and the inhibition [7, 28] was -42.3%. The inhibition [7, 29] was -74.7%, the inhibition ([8]; at 0.5 µM) was -32.3% (inactive) and the inhibition ([8]; measured here: with BGB IC20, at 0.5 µM) was -52.5%. The inhibition ([8]; measured here: with BGB IC20, at 5 µM) was -73.7%, the inhibition ([8]; measured here: with cisplatin IC20, at 0.5 µM) was -25.1% and the inhibition ([8]; measured here: with cisplatin IC20, at 5 µM) was -14.5%. For the same molecule, the inhibition ([8]; single agent, at 5 µM) was 6.05%, the inhibition ([9]; at 0.5 µM) was -98.7% (inactive) and the inhibition ([9]; measured here: combination with BGB at IC20, at 0.5 µM) was -91.8%. The inhibition ([9]; measured here: combination with cisplatin at IC20, at 0.5 µM) was -105%, the inhibition ([10]; at 0.5 µM) was -18.8% (inactive) and the inhibition ([10]; measured here: combo with BGB at IC20, at 0.5 µM) was -15.9%. For the same molecule, the inhibition ([10]; measured here: combo with cisplatin at IC20, at 0.5 µM) was -28%, the inhibition ([11]; at 0.5 µM) was -10.5% (inactive) and the inhibition ([11]; measured here: inhibition with BGB combination, at 0.05 µM) was -4.7%. For the same molecule, the inhibition ([11]; measured here: inhibition with cisplatin combination, at 0.05 µM) was -16.8%, the inhibition ([12]; at 0.5 µM) was -12.5% (inactive) and the inhibition [12, 28] was -17.8%. For the same molecule, the inhibition [12, 29] was -34.1%, the inhibition ([13]; at 0.5 µM) was -24% (inactive) and the inhibition ([13]; measured here: BGB combination, at 0.5 µM) was -19.7%. It also gave an inhibition ([13]; measured here: BGB combination, at 5 µM) of -23.5%, an inhibition ([13]; measured here: cisplatin combination, at 0.5 µM) of -37.6% and an inhibition ([13]; measured here: cisplatin combination, at 5 µM) of -21%. For the same molecule, the inhibition ([14]; BGB combination, concentration series, at 5 µM) was -25.5%, the inhibition ([14]; at 0.5 µM) was -15.9% (inactive) and the inhibition ([14]; cisplatin combination, concentration series, at 5 µM) was -8.88%. For the same molecule, the inhibition [15] was -7.19% (inactive), the inhibition ([15]; measured here: combo with BGB IC20) was -8.45% and the inhibition ([15]; measured here: combo with cisplatin IC20) was -23.8%. For the same molecule, the inhibition ([16]; at 0.5 µM) was -17.7% (inactive), the inhibition ([16]; cisplatin combination, at 0.5 µM) was -7.07% and the inhibition ([16]; cisplatin combination, at 5 µM) was -5.39%. For the same molecule, the inhibition ([16]; measured here: BGB IC40 combination 0.05 uM, at 0.05 µM) was -19.6%, the inhibition ([16]; single agent, at 5 µM) was -14% and the inhibition ([17]; at 0.5 µM) was -28.5% (inactive). It also gave an inhibition ([17]; cisplatin combo, at 5 µM) of -44.1%, an inhibition ([17]; measured here: BGB IC40 combination, at 0.05 µM) of -19.7% and an inhibition [17, 28] of -44.8%. The inhibition ([17]; single agent, at 5 µM) was -28.1%, the inhibition ([18]; at 0.5 µM) was -40.6% (inactive) and the inhibition [18, 26] was -40.6%. It also gave an inhibition [18, 27] of -43.7%, an inhibition ([18]; single agent, at 0.05 µM) of -24.2% and an inhibition ([18]; single agent, at 5 µM) of -21.8%.

With `Cc1cc(-c2cnn(C)c2)nc(N)n1` the fold change [1, 19] was 0.853 (inactive), the fold change [1, 20] was 1.79 and the cell count [1, 21] was 8800. For the same molecule, the cell count [1, 22] was 10300, the z-score [2, 23] was -0.132 (inactive) and the z-score [2, 24] was -0.642. The z-score [3] was -0.56 (inactive).

In the case of `CCC1OC(=O)C(C)C(OC2C[C@@](C)(OC)C(O)C(C)O2)C(C)C(OC2OC(C)CC(N(C)C)C2O)[C@](C)(OC)CC(C)C(=O)C(C)C(O)[C@]1(C)O` (stereo partly drawn), the fold change [1, 19] is reported as 0.943 (inactive) and 0.989 (inactive), the fold change [1, 20] is reported as 1.76 and 0.873 and the cell count [1, 21] is reported as 9620 and 10500. The cell count [1, 22] was 10200 and 10600, the z-score [2, 23] was -0.386 (inactive) and the z-score [2, 24] was 0.552. The z-score [3] was -0.175 (inactive).

In the case of `CNc1ccnc(-c2cnn(CC(=O)Nc3cc(C)nn3C)c2)n1`, the fold change [1, 19] is reported as 0.867 (inactive), the fold change [1, 20] is reported as 1.09 and the cell count [1, 21] is reported as 8660. The cell count [1, 22] was 9980, the z-score [2, 23] was -0.389 (inactive) and the z-score [2, 24] was -1.16. For the same molecule, the z-score [3] was -0.515 (inactive).

In the case of `Cc1cc(CN(C)C(=O)c2cc(-c3cnn(C(C)C)c3)nc3cc(F)ccc23)on1`, the fold change [1, 19] is reported as 0.883 (inactive), the fold change [1, 20] is reported as 1.43 and the cell count [1, 21] is reported as 8520. For the same molecule, the cell count [1, 22] was 9660, the z-score [2, 23] was -1.12 (inactive) and the z-score [2, 24] was 0.385. For the same molecule, the z-score [3] was -0.48 (inactive).
